The full data set covers some 7,900 targets. This sample favours those with a hit. About 0.6% of all pairs of compound and target were hits. A number with no mark means an inactive call.
Tests used:
Experiment in all cases: log2 fold change, soluble protein after heating vs DMSO (PISA); higher = thermal stabilisation; K562 cells, 10 uM, 30 min; active = over 0.2 and 3.5 SD of the protein, either way, in both replicates (recomputed)
[1] = compound: C1=CC=C(C=C1)[C@H](COC2=CC3=C(C=C2)NC(=O)N3)NC(=O)C4=CC=CN(C4=O)CC5=CC(=C(C=C5)F)F
Summary of the method: (§1)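 Values are thermal stability changes relative to control samples and are taken from duplicates. They are stated as log2 fold changes. Before quantification by TMTpro 16plex LC-MS/MS with equalised channel sums, K562 cells at 2×10^6 cells/mL were treated with 10 μM compound for 30 min, heated in aliquots for 3 min across 48°C-58°C, pooled, extracted in PBS with 0.5% NP-40 at 4°C, and centrifuged at 21,000xg for 90 min to give the soluble supernatant.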

[2] = compound: CC1=C(SC2=C1C(=N[C@H](C3=NN=C(N32)C)CC(=O)N)C4=CC=C(C=C4)Cl)C
Summary of the method: as §1

[3] = compound: CC1=C2C(=CC=C1)N=C(N(C2=O)C3=CC=CC=C3C)CN4C=NC5=C(N=CN=C54)N
Summary of the method: as §1

[4] = compound: Cc1sc2c(c1C)C(c1ccc(Cl)cc1)=N[C@@H](CC(=O)OC(C)(C)C)c1nnc(C)n1-2
Summary of the method: as §1

[5] = compound: c1ccc([C@@H]2C[C@H]2NC2CCNCC2)cc1
Summary of the method: as §1

Sequence of UniProt Q9UKF6 (Q9UKF6 whole entry, looked up): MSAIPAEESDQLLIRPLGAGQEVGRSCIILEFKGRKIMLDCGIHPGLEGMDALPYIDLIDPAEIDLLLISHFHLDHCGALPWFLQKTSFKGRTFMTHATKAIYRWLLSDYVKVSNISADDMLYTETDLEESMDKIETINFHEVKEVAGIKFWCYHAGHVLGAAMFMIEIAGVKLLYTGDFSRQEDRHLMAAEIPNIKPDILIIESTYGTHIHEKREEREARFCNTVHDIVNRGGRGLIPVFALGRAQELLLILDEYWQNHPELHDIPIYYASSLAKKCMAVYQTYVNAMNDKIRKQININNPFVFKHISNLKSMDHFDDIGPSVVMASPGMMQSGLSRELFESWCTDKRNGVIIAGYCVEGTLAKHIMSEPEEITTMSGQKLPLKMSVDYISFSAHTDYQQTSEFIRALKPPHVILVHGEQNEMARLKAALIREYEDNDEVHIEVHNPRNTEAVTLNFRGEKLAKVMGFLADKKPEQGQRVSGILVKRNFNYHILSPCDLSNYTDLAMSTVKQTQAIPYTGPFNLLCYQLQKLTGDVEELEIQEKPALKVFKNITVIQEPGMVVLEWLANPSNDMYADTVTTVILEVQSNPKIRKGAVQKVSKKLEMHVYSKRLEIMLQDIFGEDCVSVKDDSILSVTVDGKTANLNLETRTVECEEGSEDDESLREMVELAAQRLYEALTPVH
Sequence of UniProt Q00534 (Q00534 whole entry, looked up): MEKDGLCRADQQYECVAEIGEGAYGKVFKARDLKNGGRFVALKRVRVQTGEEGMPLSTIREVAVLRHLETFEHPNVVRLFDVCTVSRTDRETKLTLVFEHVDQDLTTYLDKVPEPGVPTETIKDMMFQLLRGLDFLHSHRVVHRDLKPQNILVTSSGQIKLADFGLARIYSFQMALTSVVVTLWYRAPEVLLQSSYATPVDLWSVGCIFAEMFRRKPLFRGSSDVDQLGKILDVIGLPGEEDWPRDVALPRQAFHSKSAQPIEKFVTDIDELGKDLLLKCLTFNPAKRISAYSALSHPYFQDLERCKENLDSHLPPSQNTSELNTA
Sequence of UniProt P45973 (P45973 whole entry, looked up): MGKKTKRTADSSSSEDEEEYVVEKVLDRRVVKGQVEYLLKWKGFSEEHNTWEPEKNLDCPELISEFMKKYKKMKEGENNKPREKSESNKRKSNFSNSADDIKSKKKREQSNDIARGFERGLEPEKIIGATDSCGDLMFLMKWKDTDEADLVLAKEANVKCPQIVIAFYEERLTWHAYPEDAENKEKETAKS
Sequence of UniProt Q13555 (Q13555 whole entry, looked up): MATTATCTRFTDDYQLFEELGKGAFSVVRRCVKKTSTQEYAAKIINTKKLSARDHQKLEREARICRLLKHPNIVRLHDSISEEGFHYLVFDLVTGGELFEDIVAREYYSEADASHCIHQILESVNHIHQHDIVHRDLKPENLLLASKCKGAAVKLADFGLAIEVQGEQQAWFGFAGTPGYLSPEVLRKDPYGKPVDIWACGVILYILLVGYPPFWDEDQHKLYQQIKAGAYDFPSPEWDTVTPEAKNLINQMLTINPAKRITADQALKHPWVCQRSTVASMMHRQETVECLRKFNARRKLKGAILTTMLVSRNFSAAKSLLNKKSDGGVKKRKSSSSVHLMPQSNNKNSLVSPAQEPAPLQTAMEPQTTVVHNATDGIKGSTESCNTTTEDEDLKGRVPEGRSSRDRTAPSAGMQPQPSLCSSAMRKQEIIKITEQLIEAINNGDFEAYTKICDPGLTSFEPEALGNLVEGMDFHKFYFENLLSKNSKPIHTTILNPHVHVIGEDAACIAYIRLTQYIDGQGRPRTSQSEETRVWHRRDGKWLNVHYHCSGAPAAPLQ
Sequence of UniProt Q9NZN8 (Q9NZN8 whole entry, looked up): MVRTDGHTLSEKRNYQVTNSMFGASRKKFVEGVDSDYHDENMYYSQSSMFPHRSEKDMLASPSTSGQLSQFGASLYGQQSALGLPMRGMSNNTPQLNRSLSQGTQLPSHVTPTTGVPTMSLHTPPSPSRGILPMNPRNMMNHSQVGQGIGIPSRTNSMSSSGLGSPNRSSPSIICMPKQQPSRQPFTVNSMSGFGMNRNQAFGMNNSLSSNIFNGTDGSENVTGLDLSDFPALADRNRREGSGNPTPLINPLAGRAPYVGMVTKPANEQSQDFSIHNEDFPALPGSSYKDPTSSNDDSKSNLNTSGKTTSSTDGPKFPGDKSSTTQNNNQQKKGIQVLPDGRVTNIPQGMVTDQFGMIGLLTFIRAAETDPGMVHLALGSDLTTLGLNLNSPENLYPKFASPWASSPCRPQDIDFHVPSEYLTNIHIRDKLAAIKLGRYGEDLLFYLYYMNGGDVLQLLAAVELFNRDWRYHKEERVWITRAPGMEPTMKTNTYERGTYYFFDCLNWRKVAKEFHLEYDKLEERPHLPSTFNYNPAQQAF
Sequence of UniProt Q9BT78 (Q9BT78 whole entry, looked up): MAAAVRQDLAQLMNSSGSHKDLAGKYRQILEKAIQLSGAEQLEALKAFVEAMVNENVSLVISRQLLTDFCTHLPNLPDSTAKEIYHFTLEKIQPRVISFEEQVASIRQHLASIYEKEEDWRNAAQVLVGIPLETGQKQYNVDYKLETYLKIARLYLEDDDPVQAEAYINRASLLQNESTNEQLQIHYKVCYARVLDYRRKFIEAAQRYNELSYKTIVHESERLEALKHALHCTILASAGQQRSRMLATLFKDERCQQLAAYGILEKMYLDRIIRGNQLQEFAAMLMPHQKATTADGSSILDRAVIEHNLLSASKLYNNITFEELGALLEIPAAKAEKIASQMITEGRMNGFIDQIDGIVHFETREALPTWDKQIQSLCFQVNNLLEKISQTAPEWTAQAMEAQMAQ
Sequence of UniProt P14635 (P14635 whole entry, looked up): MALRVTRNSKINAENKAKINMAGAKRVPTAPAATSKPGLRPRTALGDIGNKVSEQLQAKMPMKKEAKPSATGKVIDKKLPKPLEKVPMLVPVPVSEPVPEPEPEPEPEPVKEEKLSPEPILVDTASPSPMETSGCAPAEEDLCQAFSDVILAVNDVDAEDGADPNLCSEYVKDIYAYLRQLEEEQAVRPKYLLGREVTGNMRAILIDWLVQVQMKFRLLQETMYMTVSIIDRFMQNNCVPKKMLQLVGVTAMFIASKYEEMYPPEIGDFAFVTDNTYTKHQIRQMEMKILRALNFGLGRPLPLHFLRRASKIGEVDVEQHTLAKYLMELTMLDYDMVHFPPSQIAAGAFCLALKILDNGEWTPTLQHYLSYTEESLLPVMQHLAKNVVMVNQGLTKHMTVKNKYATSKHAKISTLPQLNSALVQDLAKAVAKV
Sequence of UniProt Q8N4Q1 (Q8N4Q1 whole entry, looked up): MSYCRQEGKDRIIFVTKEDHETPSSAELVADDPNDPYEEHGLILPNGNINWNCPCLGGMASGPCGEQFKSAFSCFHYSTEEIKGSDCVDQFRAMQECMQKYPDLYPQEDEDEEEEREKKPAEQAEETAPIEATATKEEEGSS
Sequence of UniProt Q7L3B6 (Q7L3B6 whole entry, looked up): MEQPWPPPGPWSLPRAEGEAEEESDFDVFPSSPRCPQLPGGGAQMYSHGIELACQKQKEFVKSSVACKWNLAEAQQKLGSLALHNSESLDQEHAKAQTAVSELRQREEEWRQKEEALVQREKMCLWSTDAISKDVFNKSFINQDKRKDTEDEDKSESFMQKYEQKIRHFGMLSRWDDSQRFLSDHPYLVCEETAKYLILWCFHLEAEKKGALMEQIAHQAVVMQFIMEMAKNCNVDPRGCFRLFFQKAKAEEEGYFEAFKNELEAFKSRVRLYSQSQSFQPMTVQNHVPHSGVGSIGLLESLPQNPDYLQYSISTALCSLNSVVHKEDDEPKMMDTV
Sequence of UniProt O75122 (O75122 whole entry, looked up): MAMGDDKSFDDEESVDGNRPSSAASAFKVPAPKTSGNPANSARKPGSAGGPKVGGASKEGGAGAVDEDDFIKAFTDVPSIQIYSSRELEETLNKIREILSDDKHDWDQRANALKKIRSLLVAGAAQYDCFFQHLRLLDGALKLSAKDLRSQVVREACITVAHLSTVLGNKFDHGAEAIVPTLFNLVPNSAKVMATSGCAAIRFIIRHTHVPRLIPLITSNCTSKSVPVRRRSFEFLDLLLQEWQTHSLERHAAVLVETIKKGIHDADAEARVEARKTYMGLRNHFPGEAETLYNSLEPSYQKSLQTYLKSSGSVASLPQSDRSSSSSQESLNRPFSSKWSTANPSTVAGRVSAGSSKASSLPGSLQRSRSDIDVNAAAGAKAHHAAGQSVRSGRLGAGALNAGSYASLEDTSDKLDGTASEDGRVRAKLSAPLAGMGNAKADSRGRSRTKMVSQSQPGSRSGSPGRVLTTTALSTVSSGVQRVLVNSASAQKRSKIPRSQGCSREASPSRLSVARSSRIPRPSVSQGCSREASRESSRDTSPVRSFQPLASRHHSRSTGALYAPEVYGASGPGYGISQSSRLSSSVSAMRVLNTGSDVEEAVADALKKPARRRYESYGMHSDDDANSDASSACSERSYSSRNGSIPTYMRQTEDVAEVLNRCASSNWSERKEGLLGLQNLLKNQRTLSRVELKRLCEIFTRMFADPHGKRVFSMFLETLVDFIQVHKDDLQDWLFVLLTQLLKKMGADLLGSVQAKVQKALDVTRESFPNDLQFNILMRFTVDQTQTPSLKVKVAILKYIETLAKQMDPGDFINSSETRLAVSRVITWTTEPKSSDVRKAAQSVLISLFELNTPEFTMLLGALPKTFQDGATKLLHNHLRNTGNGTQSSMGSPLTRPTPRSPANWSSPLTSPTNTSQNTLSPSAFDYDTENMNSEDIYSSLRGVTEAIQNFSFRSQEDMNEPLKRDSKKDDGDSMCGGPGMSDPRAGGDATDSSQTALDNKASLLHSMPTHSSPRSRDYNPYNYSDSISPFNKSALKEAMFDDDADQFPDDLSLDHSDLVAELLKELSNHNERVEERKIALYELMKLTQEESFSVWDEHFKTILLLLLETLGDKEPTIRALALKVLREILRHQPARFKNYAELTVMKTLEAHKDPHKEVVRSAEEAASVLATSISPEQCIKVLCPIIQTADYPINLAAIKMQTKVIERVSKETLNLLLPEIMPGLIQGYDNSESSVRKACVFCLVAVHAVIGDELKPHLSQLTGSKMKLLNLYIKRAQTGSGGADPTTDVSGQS

Row | Target | log2 fold change [1] | log2 fold change [2] | log2 fold change [3] | log2 fold change [4] | log2 fold change [5]
1 | CPSF1 (UniProt Q10570) | -0.012 | -0.049 | -0.017 | 0.132 | 0.006
2 | CLPP (UniProt Q16740) | 0.037 | 0.153 | 0.093 | -0.124 | 0.008
3 | CASP3 (UniProt P42574) | 0.018 | 0.004 | -0.005 | -0.055 | 0.003
4 | CELF2 isoform 3 (UniProt O95319) | -0.005 | 0.119 | 0.013 | 0.071 | -0.014
5 | C9orf64 (UniProt Q5T6V5) | -0.15 | 0.054 | 0.097 | 0.052 | -0.066
6 | CDC42BPB (UniProt Q9Y5S2) | -0.114 | -0.031 | 0.009 | 0.025 | -0.004
7 | CPSF7 isoform 3 (UniProt Q8N684) | 0.007 | 0.013 | -0.012 | 0.017 | -0.013
8 | CLASP2 isoform 3 (UniProt O75122) | -0.065 | 0.053 | 0.091 | -0.024 | -0.014
9 | CDK6 (UniProt Q00534) | -0.005 | -0.002 | 0.005 | -0.036 | -0.055
10 | CTBS (UniProt Q01459) | 0.082 | -0.002 | 0.014 | -0.019 | -0.006
11 | CLUH, A0A494C0R8 | -0.121 | -0.004 | 0.025 | 0.152 | 0.096
12 | CNOT2 (UniProt Q9NZN8) | 0.024 | -0.014 | 0.056 | 0.031 | -0.002
13 | COCH (UniProt O43405) | 0.006 | 0.061 | -0.193 | 0.144 | 0.006
14 | COPS4 (UniProt Q9BT78) | 0.04 | 0.023 | 0.016 | -0.01 | -0.011
15 | COX15 (UniProt Q7KZN9) | -0.027 | 0.071 | 0.036 | -0.013 | -0.02
16 | CHCHD4 isoform 2 (UniProt Q8N4Q1) | 0.08 | 0.205 | -0.006 | -0.489 (active) | -0.113
17 | COX7B (UniProt P24311) | -0.003 | 0.001 | 0.063 | -0.018 | 0.018
18 | CNOT4 isoform 6 (UniProt O95628) | -0.019 | 0.012 | 0.068 | -0.01 | 0.018
19 | CRK (UniProt P46108) | 0 | 0.013 | 0.005 | 0.028 | -0.01
20 | C22orf39 (UniProt Q6P5X5) | 0.126 | 0.145 |  | -0.06 | -0.037
21 | CDC37L1 (UniProt Q7L3B6) | -0.009 | 0.026 | 0.087 | 0.337 | 0.02
22 | CPSF3 (UniProt Q9UKF6) | -0.016 | 0.024 | 0.036 | -0.026 | 0.009
23 | CLN5 (UniProt O75503) | -0.003 | -0.007 |  | 0.057 | -0.296
24 | CRLF3 (UniProt Q8IUI8) | -0.03 | 0.045 | 0.087 | 0.088 | -0.036
25 | CORO2A (UniProt Q92828) | -0.057 | -0.041 | 0.061 | 0.045 | 0.071
26 | CDC25B isoform 4 (UniProt P30305) | 0.107 | 0.009 | 0.101 |  | -0.024
27 | CLCN3 isoform 2 (UniProt P51790) | 0.044 | -0.006 | -0.014 | -0.021 | 0.013

Row | Target | log2 fold change [1] | log2 fold change [2] | log2 fold change [3] | log2 fold change [4] | log2 fold change [5]
28 | CMTM3 (UniProt Q96MX0) | -0.179 | -0.001 | -0.056 | 0.044 | 0.081
29 | CCAR1 (UniProt Q8IX12) | -0.129 | 0.061 | 0.043 | 0.044 | -0.043
30 | CD55 isoform 7 (UniProt P08174) | 0.026 | -0.058 | -0.009 | -0.066 | -0.049
31 | CCNC (UniProt P24863) | -0.139 | -0.172 | 0.01 |  | -0.037
32 | CLPTM1L (UniProt Q96KA5) | -0.011 | 0.013 | 0.024 | -0.145 | 0.01
33 | CBX5 (UniProt P45973) | -0.001 | 0.029 | 0.05 | 0.016 | 0.008
34 | CD151 (UniProt P48509) | -0.126 | 0.049 | 0.031 | -0.046 | 0.101
35 | CDK4 (UniProt P11802) | 0.012 | 0.128 | 0.119 |  | -0.165
36 | C9orf72 (UniProt Q96LT7) | 0.02 | 0.009 | 0.085 | -0.115 | 0.002
37 | CAMK2G isoform 6 (UniProt Q13555) | -0.017 | 0.054 | 0.044 | 0.096 | -0.021
38 | CREB3L2 (UniProt Q70SY1) | 0.331 | -0.15 | 0.296 | -0.143 | -0.247
39 | CSTF2 (UniProt P33240) | 0.017 | 0.04 | 0.057 | -0.026 | 0.021
40 | CSNK2A2 (UniProt P19784) | -0.025 | 0.08 | 0.052 | 0.028 | 0.012
41 | CCAR2 isoform 2 (UniProt Q8N163) | -0.057 | -0.014 | 0.079 | -0.089 | 0.011
42 | CNN2 (UniProt Q99439) | -0.061 | 0.011 | 0.039 | 0.007 | 0.01
43 | CDKN1B (UniProt P46527) | -0.009 | -0.029 | -0.036 |  | -0.004
44 | CKS1B (UniProt P61024) | -0.004 | 0.056 | 0.024 | -0.067 | -0.02
45 | CDC26 (UniProt Q8NHZ8) | 0.05 | 0.027 | -0.346 | -0.038 | 0.022
46 | COX20 isoform 2 (UniProt Q5RI15) | 0.071 | 0.05 | 0 | -0.022 | 0.042
47 | CCNB1 (UniProt P14635) | -0.004 | 0.036 | 0.015 | -0.007 | 0.026
48 | CD53 (UniProt P19397) | -0.05 | 0.142 | 0.106 | 0.083 | 0.014
49 | CLINT1 isoform 3 (UniProt Q14677) | 0.053 | -0.039 | -0.01 | 0.046 | 0.044
50 | C4A (UniProt P0C0L4) | -0.158 | -0.067 | 0.127 | -0.101 | -0.01
51 | CPT2 (UniProt P23786) | -0.402 | 0.19 | 0.155 | -0.017 | -0.026
52 | CSNK2A1 (UniProt P68400) | 0.018 | 0.033 | 0.018 | -0.008 | 0.02
53 | CDK17 isoform 2 (UniProt Q00537) | -0.095 | -0.006 | -0.049 |  | -0.083

Reference: the supplement of paper PMC10849652
